Source: PubChem BioAssay (NCI)
About 79,000 compounds went through this panel and 15% of them were active in at least one assay; those are over-represented in the sample as a whole. Calls of active or inactive are those of the source. Rule as the data show it: active = growth inhibition above about 70%; inactive = the rest.

How the values were obtained:
[1] = NCI Yeast Anticancer Drug Screen. Data for the rad50 strain (AID 155);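 also: 0% = growth of vehicle-only cultures of the same strain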; conditions: S. cerevisiae rad50 strain growth inhibition; at 50.0 µM; stronger effect = higher value
Outline: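 A DNA repair-deficient yeast mutant serves as the test organism; compound-induced growth inhibition is calculated against vehicle-treated cells.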

[2] = NCI Yeast Anticancer Drug Screen. Data for the mec2-1 strain (AID 157); conditions: S. cerevisiae mec2-1 strain, at 50.0 µM, stronger effect = higher value
Outline: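 Test agents were screened against the mec2-1 yeast strain, with defined DNA repair or cell cycle alteration. Growth was scored as inhibition against vehicle-only controls.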

[3] = NCI Yeast Anticancer Drug Screen. Data for the sgs1 mgt1 strain (AID 161);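 also: 0% = growth of cultures given vehicle only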; conditions: S. cerevisiae sgs1 mgt1 strain, at 50.0 µM, stronger effect = higher value
Outline: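 Genetically altered yeast, compound exposure, growth inhibition relative to vehicle.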

[4] = NCI Yeast Anticancer Drug Screen. Data for the cln2 rad14 strain (AID 165);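 also: 0% = growth equal to vehicle treated cultures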; conditions: S. cerevisiae cln2 rad14 strain, at 50.0 µM, stronger effect = higher value
Outline: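 Growth of compound-exposed yeast (cln2 rad14 genotype) measured and expressed as inhibition relative to vehicle.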

[5] = NCI Yeast Anticancer Drug Screen. Data for the bub3 strain (AID 167); conditions: S. cerevisiae bub3 mutant strain, at 50.0 µM, stronger effect = higher value
Outline: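 Inhibition values come from growth of compound-treated mutant yeast normalised to vehicle-treated controls.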

[6] = NCI Yeast Anticancer Drug Screen. Data for the mlh1 rad18 strain (AID 175); conditions: S. cerevisiae mlh1 rad18 strain growth inhibition; at 50.0 µM; stronger effect = higher value
Outline: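 In this whole-cell yeast screen, a strain with altered DNA damage repair is challenged with compound, and its growth is measured against matched vehicle-treated controls.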

Measured: growth inhibition

COC(=O)C(c1ccccc1)C(SCc1ccccc1)c1ccccc1 (stereo not given)
inactive: [1] 2.85% | [2] 1.15% | [3] -18.9% | [4] 0.95% | [5] -7.15% | [6] 4.7%

C[N+](C)(C)CCCc1ccc2oc3ccccc3c2c1
inactive: [1] 21.8% | [2] 8.65% | [3] 7.35% | [4] 6.15% | [5] 0.7% | [6] 7.95%

C[N+](C)(C)Cc1ccc2ccccc2c1CC(O)(c1ccccc1)c1ccccc1
inactive: [1] 16.6% | [2] -0.6% | [3] 19.1% | [4] 4.85% | [5] 1.95% | [6] 9.8%

O=c1[nH]c2cc([N+](=O)[O-])ccc2nc1/C(=N/Nc1ccccc1)C(O)c1ccc(C(O)/C(=N\Nc2ccccc2)c2cnc3cc([N+](=O)[O-])ccc3n2)cc1 (stereo not given)
inactive: [1] -4.05% | [2] -23.9% | [3] -11.4% | [4] 5.25% | [5] -6.45% | [6] -4.3%

O=C(O)c1nccc2c([N+](=O)[O-])cccc12
inactive: [1] -2.4% | [2] 6.4% | [3] 16.6% | [4] -13.5% | [5] -4.4% | [6] -12.9%

COc1ccc([N+](=O)[O-])c2c1CONC2(C)C(=O)O (stereo not given)
inactive: [1] 8.95% | [2] 16.2% | [3] 8.2% | [4] -4.95% | [5] 3.75% | [6] 16.2%

CCOc1c(N=Nc2ccc(Cl)cc2)c(C)nn1C(N)=S
inactive: [1] -19.2% | [2] 16.2% | [3] 12.2% | [4] -12.6% | [5] 36.4% | [6] 44.5%

COc1ccc(-c2cc(N3CCN(c4ccccc4)CC3)c(C#N)c(=O)o2)cc1
inactive: [1] 25.1% | [2] 3.3% | [3] 18.5% | [4] 15.8% | [5] -2.1% | [6] 12.1%

O=C(O)CCCc1ccc2sc3ccccc3c2c1
inactive: [1] 47.4% | [2] 32.6% | [3] 27.6% | [4] 50.5% | [5] 24.9%
active: [6] 76.8%

CC(=O)CCC(=O)c1ccoc1
inactive: [1] 9.05% | [2] -4.2% | [3] 4.4% | [4] -10.1% | [5] -9.55% | [6] 9.25%

CCCCCC/C(C)=C/CCC(C)=O
inactive: [1] 12.4% | [2] 4.15% | [3] 14.8% | [4] 11.3% | [5] 4.7% | [6] -0.25%

OCCOc1ccc2ccccc2c1-c1c(OCCO)ccc2ccccc12
active: [1] 98.5% | [2] 95.7% | [3] 98.5% | [4] 97.7% | [5] 98.9% | [6] 98.6%

CC(=O)Nc1ccc(Nc2nc(=O)[nH]c(=O)[nH]2)cc1
inactive: [1] -3.2% | [2] -12.6% | [3] 13.1% | [4] -0.55% | [5] -1.6% | [6] -32.6%

Cn1c(=O)c2c(ncn2-c2ccc(N)cn2)n(C)c1=O
inactive: [1] -7.1% | [2] -4.55% | [3] -7.15% | [4] 9.45% | [5] 11.2% | [6] 4.1%

CCCCCCCCCCCCCCCCCCSCCCCCCCCCCCCCCCCCC
inactive: [1] 25.1% | [2] 2.75% | [3] -16.9% | [4] -20.4% | [5] -2.55% | [6] -17.6%

NC(=O)c1csc(C2OC(CO)CC2O)n1 (stereo not given)
inactive: [1] 4.55% | [2] -2.95% | [3] -2.45% | [4] -6% | [5] 0.2% | [6] -2.1%

C1CCC2C(C1)CCCC2CC1CCCC2CCCCC21 (stereo not given)
inactive: [1] -11.2% | [2] 1.1% | [3] -10.3% | [4] -17.5% | [5] -9.05% | [6] -4.65%

COc1ccc(/C(=C/n2ccnc2)C(=O)c2ccc(OC)c(OC)c2)cc1
inactive: [1] -41.6% | [2] -18.7% | [3] -44.8% | [4] 5.8% | [5] -25.4% | [6] -44.5%

O=C(c1ccc(Cl)cc1)c1onc(-c2ccccc2)c1-c1ccccc1
inactive: [1] -13.6% | [2] 0% | [3] -0.3% | [4] -43.9% | [5] -9.2% | [6] -3.05%

C=CCOC(=O)/C=C\c1ccccc1OC
inactive: [1] 23.9% | [2] 6.45% | [3] 16.6% | [4] -39.9% | [5] 14.8% | [6] -3.3%

CC(N)C(=O)NC(C(=O)NC1C(O)OC(CO)C(O)C1O)C(C)C (stereo not given)
inactive: [1] 6.1% | [2] -17.2% | [3] -17.4% | [4] 7.95% | [5] 7.1% | [6] -5.75%

COc1ccc(N2C(=O)C3c4[nH]c5ccccc5c4C4CC(C)(C)CC(C)(C)C4C3C2=O)cc1 (stereo not given)
inactive: [1] 35.9% | [2] 10.7% | [3] 13.3% | [4] -13.1% | [5] 33.1% | [6] 8.65%

S=C1SC(=Nc2ccccc2)C(=Nc2ccccc2)N1c1ccccc1
inactive: [1] -21.1% | [2] -15.9% | [3] 6.7% | [4] -37.1% | [5] -19.5% | [6] -20.6%

O=c1[nH]nc(Sc2ccccc2)c(=O)[nH]1
inactive: [1] -11.8% | [2] -3.4% | [3] -12.6% | [4] -10.4% | [5] -11.4% | [6] -14.9%

N#C/C(=C\c1c2ccccc2c(Cl)c2ccccc12)C(N)=S
inactive: [1] 34.2% | [2] 24.9% | [3] 45.1% | [4] 7.55% | [5] 15.4% | [6] 24.4%

CCc1n[nH]c(=O)n1N1C(=O)C2CCCCC2C1=O (stereo not given)
inactive: [1] 16.1% | [2] -20.5% | [3] 35.1% | [4] 6.5% | [5] 3.2% | [6] -25.9%

CC(Cc1ccccc1)NC(=O)CCCN1C(=O)c2ccccc2C1=O (stereo not given)
inactive: [1] -2.55% | [2] 1% | [3] -10.7% | [4] -37.8% | [5] 6.4% | [6] -5.15%

c1ccc(CC/C(=N/N=C(\CCc2ccccc2)c2ccccc2)c2ccccc2)cc1
inactive: [1] 10.7% | [2] 8.05% | [3] -13.3% | [4] -8.75% | [5] -3% | [6] 7.6%

CC12CCC3c4ccc(OC(=O)c5ccc([N+](=O)[O-])cc5)cc4CCC3C1CCC2=O (stereo not given)
inactive: [1] 13.8% | [2] -6.95% | [3] -6.45% | [4] 5.75% | [5] -0.65% | [6] -1.75%

O=c1[nH]cc(N=Cc2ccccc2O)c(=O)[nH]1.[Cl][Pt]
inactive: [1] 24.9% | [2] 9.05% | [3] 39% | [4] 3.35% | [5] 3.2% | [6] 0.4%

O=[N+]([O-])c1ccc(COP(=O)(OCc2ccc([N+](=O)[O-])cc2)OCc2ccc([N+](=O)[O-])cc2)cc1
inactive: [1] -8% | [2] -2.35% | [3] 2.9% | [4] -46.5% | [5] 25.3% | [6] 4.75%

NC1=NS(=O)(=O)Nc2nc(-c3ccccc3)c(-c3ccccc3)nc21
inactive: [1] -24.6% | [2] -10.2% | [3] 12.5% | [4] -0.85% | [5] 2.6% | [6] 7.3%

CCCN(CCCC(NC(C)=O)C(=O)NCc1ccccc1)C(=O)NC (stereo not given)
inactive: [1] -11.1% | [2] -18.8% | [3] -28.4% | [4] 1.2% | [5] -4.65% | [6] -45.3%

CCOC(=O)C1SCSCC1=O (stereo not given)
inactive: [1] -1.1% | [2] -1.7% | [3] -5.55% | [4] -30.2% | [5] -20.6% | [6] 6%

Nc1ccc(N=Nc2ccc(OCCN(CCO)CCO)cc2)c(N)n1
inactive: [1] 23.8% | [2] -22.8% | [3] 8.8% | [4] 4.95% | [5] 21.6% | [6] 15.7%

NC(N)=NC(N)=Nc1ccc2ccccc2c1
inactive: [1] 58.4% | [2] 12.3% | [3] 17% | [4] 20.3% | [5] 8.6% | [6] 22.6%

COc1ccccc1NC(=O)C(CC(C(=O)Nc1ccccc1OC)/C(C)=N/NC(=O)c1ccccc1O)/C(C)=N/NC(=O)c1ccccc1O (stereo not given)
inactive: [1] -27.8% | [2] -14.2% | [3] -28.2% | [4] 21.9% | [5] -3.55% | [6] -9.1%

CCN(CC)c1ccc(NC(C)=O)c(C)c1
inactive: [1] -16.2% | [2] 21.1% | [3] 9.65% | [4] -15.8% | [5] 18.1% | [6] 3.3%

CC1(C)OC2C(C3N(c4ccccc4)CCN3c3ccccc3)OC(n3ccc(=O)[nH]c3=O)C2O1 (stereo not given)
inactive: [1] -37.4% | [2] -5.85% | [3] -8.35% | [4] 14.1% | [5] -2.5% | [6] -12.7%

Cc1ncc(C(=O)O)c(CO)c1N
inactive: [1] 7.45% | [2] -15.9% | [3] -14.8% | [4] 13.3% | [5] -18.4% | [6] 4.8%
